# Test results from PubChem BioAssay (NCI).
# About 83,000 compounds went through this panel and 20% of them were active in at least one assay; those are over-represented in the sample as a whole.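 Interpretation: 100, growth as untreated; towards 0, rising growth inhibition; 0, no net growth; 0 to -100, cell death. Compounds scoring below 10 were considered active.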 A number with no mark means an inactive call. Calls of active or inactive are those of the source.
# System: RPMI-8226 leukemia
# Assay: NCI-60 one-dose screen, 48 h (100 = growth as untreated, 0 = no growth, -100 = all killed)
# Conditions: 10 µM
row,Compound,growth
1,O=C(O)CCN1CCN(c2cccc(Cl)c2)CC1,112%
2,CCCCC(CCCC)(S(=O)(=O)CC)S(=O)(=O)CC,90.8%
3,COc1ccc(/C=C2\CN(Cc3cn(CCCNc4ccnc5cc(Cl)ccc45)nn3)C/C(=C\c3ccc(OC)cc3)C2=O)cc1,18%
4,Cn1c2c(cc(S(=O)(=O)c3ccccc3)c1=O)CCc1c-2cnn1-c1cccc(Cl)c1,82.6%
5,CCOc1ccc(-c2cnnn2-c2nonc2-n2cccc2)cc1,12.5%
6,COc1ccc(-c2csc3c2-n2cccc2C3=O)cc1O,-19.8% (active)
7,O=C1OCC2=C1C(c1ccc3c(c1)OCO3)CC(=O)N2c1cccc(Cl)c1 (stereo not drawn),90.1%
8,COc1cc2nc(N3CCC[C@H](NC4=CC(=O)c5ccccc5C4=O)C3)nc(N)c2cc1OC,-50.1% (active)
9,CC1SC(c2ccc(Cl)cc2)N(CCc2cccs2)C1=O (stereo not drawn),-10.3% (active)
10,C[C@@H](Oc1cc(-c2cnn(C3CC4(CNC4)C3)c2)cnc1N)c1c(Cl)ccc(F)c1Cl,27.7%
11,Cc1nn(-c2ccccc2)c2nc3nc4c(c(N)c3c(-c3ccc(Cl)cc3)c12)CCC4,82.3%
12,COc1ncnc2c1ncn2C/C(Br)=C(\Br)CCl,-25.4% (active)
13,CCOC(=O)C(CC(c1ccccc1)N1CCCCC1)[N+](=O)[O-] (stereo not drawn),57.9%
14,O=c1nc(NO)[nH]c(=O)n1Cc1ccc(F)cc1,105%
15,CCN(CC)CCCNc1ccc(C)c2sc3ccccc3c(=O)c12,15.4%
16,Cn1cc(C(=O)NCCC(=N)N)cc1NC(=O)CN=C(N)N,110%
17,Cc1cc(=O)c2c(C)ccc(C)c2[nH]1,105%
18,COc1ccc(OC2=C(C#N)C(=N)N3c4ccccc4Sc4ccccc4C3N2)cc1 (stereo not drawn),88%
19,O=c1onc(-c2ccccc2)c2ccccc12,98.4%
20,O=C1C(Cl)=C(NCCCN2CCOCC2)C(=O)c2ccccc21,78.3%
21,CCCCc1ccc(NC(=O)C(F)(F)F)cc1,91.4%
22,O=C1CC(c2ccsc2)c2snc(-c3ccc(Cl)cc3)c2N1 (stereo not drawn),12.5%
23,COc1ccc2nc(-n3nc(C)cc3C)c(-n3nc(C)cc3C)nc2c1,102%
